Assay results from PubChem BioAssay (NCI).
This is part of a sample that, as a whole, favours compounds with a hit. Of some 83,000 tested, about 20% had one in any assay.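 Values shown are percent growth following 48 h exposure of cells in 96-well plates to a single concentration of compound; below 10 was considered active.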 The source made the active and inactive calls.

How the values were obtained:
Assay in all cases: NCI-60 one-dose screen, 48 h (100 = growth as untreated, 0 = no growth, -100 = all killed)
Details in all cases: 10 µM unless noted
[1] = test system: NCI-H23 lung
[2] = test system: NCI-H322M lung
[3] = test system: HOP-62 NSCLC
[4] = test system: NCI-H460 lung
[5] = test system: HOP-92 NSCLC
[6] = test system: NCI-H522 lung
[7] = test system: A549/ATCC NSCLC
[8] = test system: 786-0 renal
[9] = test system: DU-145 prostate
[10] = test system: COLO 205 colon

Measured: growth

O=c1c2cccc(F)c2sc2c(N3CCNCC3)nc3ccccc3c12
inactive: [1] 51% | [2] 37.9% | [3] 37.2% | [5] 35.3% | [6] 48.6% | [7] 21.8% | [8] 37% | [9] 22.3%
active: [4] -77.2%

C[C@@H](C(=O)NCCCC#Cc1cnc(Nc2ccc(C#N)cc2)nc1NC1CC1)N(C)C(=O)/C=C/CN(C)C
inactive: [1] 22.8% | [2] 63% | [3] 44.2% | [4] 15.3% | [5] 107% | [6] 59.1% | [7] 32.8% | [8] 39.8% | [9] 38.4%

CNCCNc1nc2ccccc2c2c(=O)c3cccc(C)c3sc12
inactive: [1] 58.2% | [2] 40.9% | [3] 25.6% | [5] 44% | [6] 27.8% | [7] 35.7% | [8] 57.3% | [9] 27.8%
active: [4] 9.45%

C=C1C(=O)O[C@H]2[C@H]1CC/C(COC(=O)/C=C\C(=O)O)=C\CC[C@@]1(C)O[C@@H]21
inactive: [1] 98.9% | [2] 105% | [3] 99.2% | [4] 107% | [5] 108% | [6] 97.5% | [7] 105% | [8] 109% | [9] 112%

O=C(/C=C/c1ccc(F)cc1)c1ccc(Nc2nc(NCCO)nc(Nc3ccc(Cl)cc3)n2)cc1
inactive: [1] 89.1% | [2] 93.1% | [3] 80.8% | [4] 61.6% | [5] 87.8% | [6] 81.1% | [7] 51.1% | [8] 69.8% | [9] 84.6%

COc1cc2nc(NC3CCCC3)nc(NC3CCN(C(C)C)CC3)c2cc1OC
inactive: [1] 88.7% | [2] 100% | [3] 89.3% | [4] 71.8% | [5] 47.8% | [6] 62.6% | [7] 75.7% | [8] 80.7% | [9] 74.8%

Cc1ccc(C2CC(c3ccc(Nc4nc(NCCO)nc(Nc5ccc(Cl)cc5)n4)cc3)=NN2c2cc(Cl)cc(Cl)c2)cc1 (configuration not stated)
inactive: [1] 92.5% | [2] 85% | [3] 82.8% | [4] 98.9% | [5] 101% | [6] 104% | [7] 94.2% | [8] 102% | [9] 112%

O=c1c2cc(F)ccc2sc2c(NCCN3CCCC3)nc3ccccc3c12
inactive: [1] 77.1% | [2] 69% | [3] 67.6% | [4] 12.3% | [5] 27.5% | [6] 63.8% | [7] 53.7% | [8] 55.6% | [9] 45.8%

COC(=O)c1c2c(c(C)[n+]([O-])c1C)C(=O)C=C(NCc1ccccc1)C2=O
active: [1] -50% | [2] -5.71% | [3] 2.96% | [4] -13.1% | [5] -27.2% | [6] -26.1% | [7] -4.94% | [8] 4.63% | [9] -92.7%

COc1cc(C2CC(c3ccc(Nc4nc(NCCO)nc(N5CCOCC5)n4)cc3)=NN2c2cc(Cl)cc(Cl)c2)cc(OC)c1OC (configuration not stated)
inactive: [1] 56.7% | [2] 72.6% | [3] 67.2% | [4] 22.2% | [5] 32.7% | [6] 66% | [7] 36.6% | [8] 12.5% | [9] 67.5%

COc1cc(CNC(=O)Cc2ccccc2)ccc1OCc1cn(-c2ccc(F)cc2)nn1
inactive: [1] 94.9% | [2] 103% | [3] 104% | [4] 101% | [5] 107% | [6] 90.1% | [7] 97.5% | [8] 104% | [9] 108%

O=c1oc2ccc(Cl)cc2c(=O)n1-c1cc(C(F)(F)F)cc(C(F)(F)F)c1
active: [1] -5.36% | [2] 3.4% | [3] -9.09% | [4] 1.5% | [5] -7% | [7] 6.11% | [8] -11.8% | [10] -74.8%
inactive: [9] 14.4%

CCOc1ccc2nc(C)cc(Nc3ccc(Br)cc3)c2c1
inactive: [1] 95.8% | [2] 93.9% | [3] 109% | [4] 101% | [5] 105% | [7] 95.2% | [8] 108% | [10] 95.9% | [9] 110%

O=C1NC(=S)NC(=O)C1=Cc1cn(Cc2cn(Cc3cccc4ccccc34)nn2)c2ccccc12
inactive: [1] 88% | [2] 93.7% | [3] 94.9% | [4] 89.4% | [5] 102% | [7] 106% | [8] 115% | [10] 114% | [9] 105%

CN(O)c1nc(N(C)O)nc(N2CCOCC2)n1
inactive: [1] 66% | [2] 35.1% | [3] 34.5% | [5] 52.4% | [7] 33% | [8] 21% | [9] 38.8%
active: [4] 8.62% | [10] 3.87%

COc1ccc2c(c1)C=C1CSCC3=Cc4cc(OC)ccc4OC13O2
active: [4] 6.88% | [10] 3.24%
inactive: [1] 18.7% | [2] 49.2% | [3] 38.2% | [5] 44.9% | [7] 23.6% | [8] 38.6% | [9] 17.7%

Nc1nc(-c2cnccn2)nn1-c1nc2ccccc2s1
inactive: [1] 95.2% | [2] 103% | [3] 95.4% | [4] 104% | [5] 106% | [7] 92.7% | [8] 102% | [10] 111% | [9] 106%

O=c1c(-c2nc3ccccc3[nH]2)cc2ccccc2n1Cc1cn(Cc2ccc(N3CCOCC3)cc2)nn1
inactive: [1] 76.5% | [2] 68.8% | [3] 16.3% | [4] 55.3% | [5] 75.9% | [7] 74.8% | [8] 57.1% | [10] 83.7% | [9] 36.9%

CC[C@]1(O)C[C@@H]2CN(CCc3c([nH]c4ccccc34)[C@@](C(=O)OC)(c3cc4c(cc3OC)N(C)[C@H]3[C@@](O)(C(=O)OC)[C@H](OC(=O)CCCBr)[C@]5(CC)C=CCN6CC[C@]43[C@@H]65)C2)C1
active: [4] 5.85% | [5] -0.264% | [10] -53.2% | [9] 5.82%
inactive: [1] 33.1% | [2] 38.7% | [3] 29.2% | [7] 15.2% | [8] 10.4%

CCCCNc1nc(NC(C)(C)C)nc(NC(C)(C)C)n1
inactive: [1] 47.9% | [2] 97.8% | [3] 84.1% | [4] 82.5% | [5] 48.6% | [7] 56.3% | [8] 48.2% | [10] 63.5% | [9] 74.6%

CNC(=O)c1cc(Oc2ccc(CC(=O)Nc3cc(C(C)(C)C)cn3C)cc2)ccn1
inactive: [1] 50.2% | [2] 93% | [3] 56% | [4] 74.8% | [5] 84% | [6] 75.1% | [7] 68.9% | [8] 89.7% | [9] 93.9%

CC1CCCCN1CCCNC(=O)c1ccc2c(c1)sc1nc(-c3ccc(F)cc3)cn12 (configuration not stated)
inactive: [1] 92.1% | [2] 107% | [3] 90.9% | [4] 102% | [5] 83.1% | [7] 108% | [8] 78.8% | [10] 98% | [9] 105%

CCOc1ccc(Nc2ccnc3cc(Cl)ccc23)cc1
inactive: [3] 24.5% | [8] 19.1%
active: [1] -3.27% | [2] -0.617% | [4] 5.71% | [5] -25% | [7] 1.55% | [10] -91.1%

Cc1ccc2cc3c(N)c4c(C)ccc(C)c4nc3nc2c1
active: [10] -53.3%
inactive: [1] 89.4% | [2] 72.4% | [3] 76.3% | [4] 53% | [5] 29.4% | [7] 45.1% | [8] 54.2% | [9] 80.5%

O=C(NC1C(O)OC(CO)C(O)C1O)NS(=O)(=O)c1ccc(Cl)cc1 (configuration not stated)
inactive: [1] 104% | [2] 99.5% | [3] 92.9% | [4] 104% | [5] 101% | [7] 109% | [8] 104% | [10] 114% | [9] 108%

O=c1oc2ccc(Cl)cc2c(=O)n1-c1ccc(F)cc1F
active: [1] 7.47% | [2] 3.62% | [3] 4.11% | [4] 7.56% | [5] -22.9% | [7] 4.94% | [8] 9.41%
inactive: [10] 64.9% | [9] 18.7%

Cn1nc(C(C)(C)C)cc1NC(=O)Cc1ccc(/C=C2\C(=O)Nc3ccccc32)cc1
inactive: [1] 41.1% | [2] 84.8% | [3] 74.3% | [4] 67.8% | [5] 59.5% | [7] 57.6% | [8] 72.1% | [10] 80.2% | [9] 56.6%
